“And” between values parts separate entries of the source, which are not always exact repeats. Identical values can stand only once. Among all 350,000 compounds or so, about 31,000 (8.9%) were called active. About 15% were inconclusive and are not listed. Calls come from the whole dose curve; as a rule, active = well fitted inhibition curve with a large enough effect; inconclusive = small, poorly fitted or top-dose-only effect; inactive = no such curve, though single readings can be large or run the other way. The sample as a whole holds a higher share of actives than the screen did. Where a structure was tested more than once in an assay, its records may differ in their call.
% is set by controls: 0 for no effect and ±100 for the full control effect; potency is the fitted concentration of half-maximal effect.

The target in this assay is Histone-lysine N-methyltransferase EHMT2 (Homo sapiens) (UniProt Q96KQ7). As to the kind of experiment: qHTS Assay for Inhibitors of Histone Lysine Methyltransferase G9a. Note: nearly all actives have a fitted effect of over 75% in size. Particulars: G9a H3K9 monomethylation, AlphaScreen, 2 h; series mostly up to 102 µM; activity, negative = inhibition: at the top concentration. In outline: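 Enzyme 20 nM + cpd, 15 min RT; add b-H3K9 pep 500 nM / SAM 20 uM; 2 h RT; anti-H3K9me1 Ab 0.5 ug/mL + SA donor / anti-rabbit acceptor beads 20 ug/mL each, 10 min; AlphaScreen read.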
Sequence of Histone-lysine N-methyltransferase EHMT2 (Homo sapiens) (Q96KQ7 913-1193 limits assumed): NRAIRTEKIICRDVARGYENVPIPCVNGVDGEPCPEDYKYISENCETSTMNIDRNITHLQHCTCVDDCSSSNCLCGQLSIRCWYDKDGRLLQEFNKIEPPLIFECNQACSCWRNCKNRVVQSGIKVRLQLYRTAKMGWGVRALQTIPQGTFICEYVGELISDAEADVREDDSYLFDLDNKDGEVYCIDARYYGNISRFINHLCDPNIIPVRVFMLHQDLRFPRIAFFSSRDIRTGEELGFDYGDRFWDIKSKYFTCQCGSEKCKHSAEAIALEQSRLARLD
Background: Quantitative high-throughput screening tests each substance at several concentrations.
With `O=C1/C(=C\c2ccc3c(c2)OCO3)N2CCC1CC2`, the activity, negative = inhibition was 2.58% [at 59 µM] (inactive).

In the case of `CCC(=NCCc1ccccc1)c1c(O)n(C2CCCCC2)c(=O)[nH]c1=O`, the activity, negative = inhibition was -19.9% [at 59 µM] (inactive).

Consider `O=C1C2(Cl)C3(Cl)C4(Cl)C(Cl)(Cl)C5(Cl)C3(Cl)C1(Cl)C5(Cl)C24Cl` (centres undefined), for which the “activity, negative = inhibition” value was -1.92% [at 0.501 µM] (inactive).

For `COc1c(O)ccc2c1-c1c3c(cc4c1C(C2)N(C)CC4)OCO3` (centres undefined), the Potency is 39.8 µM (active).

In the case of `O=C(CN1CCCCC1)Nc1ccc(Br)cc1C(=O)c1ccccc1Cl`, the “activity, negative = inhibition” value was 8.1% (inactive).

Take `N#Cc1ccc(Cn2cc(C(=O)c3ccco3)c3ccccc32)cc1`: the activity, negative = inhibition is 6.49% [at 59 µM] (inactive).

As to `O=c1c2ccccc2nc(-c2ccccc2)n1-c1ccccn1`, the activity, negative = inhibition is 0.769% [at 0.501 µM] (inactive).

As for `Cc1ccc(-c2nn(CCC#N)cc2C(=O)O)cc1C`, the “activity, negative = inhibition” value was 4.34% (inactive).

`OCC#CC[N+]1(CC#Cc2ccccc2)CCCC1`: the “activity, negative = inhibition” value is 15.5% (inactive).

Take `CC(=O)c1ccc(OC(NC(=O)Cc2ccccc2)C(Cl)(Cl)Cl)cc1` (centres undefined): the “activity, negative = inhibition” value is -9.58% (inactive).

With `CCOP(=S)(OCC)SCOC(=O)NCC(=O)OC`, the “activity, negative = inhibition” value is 22% [at 59 µM] (inactive).

On to `Cc1ccc(C(C)C)c(OCC(=O)N2CCN(CC(=O)N3CCOCC3)CC2)c1`, for which the “activity, negative = inhibition” value is 28.3% [at 12.7 µM] (inactive).

With `CC(=O)Nc1ccccc1C(=O)OCC(=O)c1cccc2ccccc12`, the activity, negative = inhibition is 2.62% [at 59 µM] (inactive).

Turning to `C[C@@]1([C@@H](NP(=O)(c2ccccc2)c2ccccc2)c2ccccc2)C[C@H]1CCO`, the “activity, negative = inhibition” value was 25.1% (inactive).

`Cc1ccc(P(=S)(c2ccc(C)o2)N2CCOCC2)o1`: the activity, negative = inhibition was -35.9% [at 12.7 µM] (inactive).

For `COC(=O)C1=C(c2ccc(-c3ccccc3)c(F)c2)C[C@@H]2CC[C@H]1N2C(=O)NCc1ccc(F)cc1`, the activity, negative = inhibition is 12.5% [at 0.501 µM] (inactive).

`O=c1[nH]c(=O)n(-c2ccc(F)cc2)c(O)c1C=NCCN1CCCCC1`: the “activity, negative = inhibition” value was 2.18% (inactive).

`CCN(N=Nc1nonc1OC)c1nonc1OC`: the activity, negative = inhibition is 22.1% [at 59 µM] (inactive).

For the compound `O=C(COC(=O)c1ccccc1)Nc1ccc(Cl)cc1C(=O)c1ccccc1`, the “activity, negative = inhibition” value was 0.53% (inactive).

Turning to `CC(C)c1c(CN(C)C(C)Cc2ccccc2)n(C)n(-c2ccccc2)c1=O` (centres undefined), the “activity, negative = inhibition” value is 6.73% [at 59 µM] (inactive).

As for `O=C1NC(=O)N(c2ccc(F)cc2)C(=O)/C1=C/c1ccc2c(c1)CCCN2Cc1ccccc1`, the Potency was 12.6 µM (active).

With `O=C1N=c2ccccc2=C/C1=C\c1c(O)[nH]c(=S)[nH]c1=O`, the Potency is 25.1 µM (active).

Turning to `CCOP(=O)(OCC)C(NC(=O)NC)C(N)=O` (centres undefined), the “activity, negative = inhibition” value is 8.11% (inactive).

As for `Cc1ccc(N2C(=O)NC(=O)C(CCc3ccncc3)(Cc3cccc(Cl)c3Cl)C2=O)cc1` (centres undefined), the activity, negative = inhibition is -9.85% [at 59 µM] (inactive).

As for `CN(C)C(=O)Oc1cc(OC(=O)N(C)C)cc(C(O)CNC(C)(C)C)c1` (centres undefined), the activity, negative = inhibition entry is “inactive”.

Regarding `O=C(NCC(c1cccnc1)N1CCN(c2ccccc2)CC1)Oc1ccccc1` (centres undefined), the “activity, negative = inhibition” value was 8.36% [at 59 µM] (inactive).

`COC(=O)C1=C(c2ccc(F)cc2OCc2ccccc2)C[C@@H]2CC[C@H]1N2C(=O)NCc1ccc(OC)c(OC)c1`: the activity, negative = inhibition is -8.71% [at 0.501 µM] (inactive).

As for `CC(C)c1ccc(OCC(=O)N2CCCN(C)CC2)cc1`, the “activity, negative = inhibition” value is -4.39% (inactive).

Consider `CCc1cccc2c(C#N)cn(CC(=O)N3CCOCC3)c12`, for which the activity, negative = inhibition was 15.5% [at 12.7 µM] (inactive).

In the case of `COc1ccc2c(c1O)-c1cccc3c1[C@@H](C2)N(C)CC3`, the Potency was 7.94 µM (active).

Turning to `c1ccc2sc(N3CCNCC3)nc2c1`, the “activity, negative = inhibition” value was 9.8% (inactive).

As to `COCCNC(=O)CN1C2CCC1CC(O)(c1cccnc1)C2` (centres undefined), the “activity, negative = inhibition” value was -5.11% (inactive).

In the case of `Cc1ccc(Cn2nnnc2CN2CCC(n3nnc4ccccc43)CC2)cc1`, the Potency was 50.1 µM (active).

For `CCCCC/C=C\C/C=C\C/C=C\CCCCCCC(=O)NCCO`, the activity, negative = inhibition was 28.1% [at 59 µM] (inactive).

For `O=c1c2ccccc2nc(/C=C/c2ccc(F)cc2)n1-c1ccccc1O`, the “activity, negative = inhibition” value was 7.81% (inactive).

As for `CCN(CC)C(=O)c1ccc(NC(=O)c2cc(-n3cnnc3)ccc2Cl)cc1`, the “activity, negative = inhibition” value was -47.2% [at 12.7 µM] (inactive).

Consider `O=C(Nc1cccc(F)c1)N1CC[C@@]2(CCCN(C(=O)Oc3ccccc3)C2)C1`, for which the “activity, negative = inhibition” value was -11.3% [at 12.7 µM] (inactive).

Regarding `O=C(CN1CCCC1=O)NCCc1ccccc1`, the “activity, negative = inhibition” value is 27.1% [at 12.7 µM] (inactive).

In the case of `CCN1CC2C3CCC(C)(O3)C2C1` (centres undefined), the “activity, negative = inhibition” value was -1.34% (inactive).

On to `CN(C)CCN(CC1CCCN(Cc2ccccc2F)C1)C(=O)Cc1ccc(F)c(F)c1` (centres undefined), for which the “activity, negative = inhibition” value is 21.8% (inactive).

Regarding `CCN1CCN(c2nc3c(c(=O)[nH]2)CCC3)CC1`, the “activity, negative = inhibition” value was -48.7% (inactive).

With `O=C(Nc1cccc2ccccc12)N1CCC2(CC1)OCCO2`, the Potency was 50.1 µM (active).

Regarding `CN(C)c1ccc(NC(=O)CN2C3CCCC2CC(NC(=O)c2ccccc2)C3)cc1` (centres undefined), the Potency was 50.1 µM (active).

With `CN[C@@H]1C[C@H]2O[C@@](C)([C@@H]1OC)n1c3ccccc3c3c4c(c5c6ccccc6n2c5c31)C(=O)NC4`, the activity, negative = inhibition entry was “inactive”.

Take `CC(=O)c1c(O)c(C)c(O)c(Cc2c(O)c3c(c(C(=O)/C=C/c4ccccc4)c2O)OC(C)(C)C=C3)c1O`: the Potency was 14.1 µM (active) and 2.12 µM (active).

Consider `Cc1ccc(C)c(NC2=NCCCS2)c1`, for which the “activity, negative = inhibition” value is -38.9% (inactive).

`COc1ccc(S(=O)(=O)NCc2ccc(C(=O)N3CCC4(CC3)OCCO4)cc2)cc1`: the activity, negative = inhibition is 7.61% [at 59 µM] (inactive).

On to `Cc1ncsc1CCCl`, for which the Potency result was “inactive and 23.8 µM (active)”.

`COc1ccc(-n2c(O)c(C(C)=Nc3ccc4c(c3)CCC4)c(=O)[nH]c2=O)cc1`: the “activity, negative = inhibition” value was -22.6% (inactive).

For the compound `CN(C)C(=O)NC(O)C(Cl)(Cl)Cl` (centres undefined), the “activity, negative = inhibition” value is -0.62% (inactive).

In the case of `CCN(CC)CCOC(=O)c1cc2cc(COC)ccc2o1`, the Potency is 17.8 µM (active).

For the compound `CCC(=NCCCO)c1c(O)n(-c2ccc(OC)cc2)c(=O)[nH]c1=O`, the “activity, negative = inhibition” value is 2.36% (inactive).

`CC(C)c1ccc(-n2c(O)c(/C=N/N3CCOCC3)c(=O)[nH]c2=S)cc1`: the Potency is 50.1 µM (active).

As to `Cc1cccc(-n2c(O)c(/C=N/N3CCOCC3)c(=O)[nH]c2=S)c1`, the Potency is 22.4 µM (active).

In the case of `CCCCC/C=C\C/C=C\C/C=C\C=C\[C@H](CCCC(=O)O)OO`, the “activity, negative = inhibition” value was 22.9% [at 59 µM] (inactive).

Regarding `COC(=O)C1=C(c2ccc(C(C)=O)cc2)C[C@@H]2CC[C@H]1N2C(=O)NCCNC(C)=O`, the “activity, negative = inhibition” value was 23.2% [at 2.33 µM] (inactive).

Turning to `CN1CCc2nc(SC(C(=O)O)c3ccccc3)c(C#N)c(-c3cccs3)c2C1` (centres undefined), the Potency is 31.6 µM (active).

As to `CCN1C[C@@]2(COC)CC[C@H](OC)[C@]34[C@@H]1[C@]1(OCO[C@@]15C[C@@H](OC)C1C[C@H]3[C@H]5[C@@H]1OC)[C@H](O)[C@@H]24`, the activity, negative = inhibition is 26.9% [at 21.5 µM] (inactive).

For `COC(=O)COc1cc(C)cc2oc(=O)c3c(c12)CCCC3`, the “activity, negative = inhibition” value was 27.9% [at 59 µM] (inactive).

Values taken from PubChem BioAssay AID504332 (National Center for Advancing Translational Sciences (NCATS), 2011).
